Data published in PubChem BioAssay (NCATS).
Inconclusive results are not listed. Calls of active or inactive are those of the source. Calls follow the shape of the dose curve; as a rule, active = well fitted cell-killing curve with a large enough effect; inconclusive = small, poorly fitted or top-dose-only effect, or effect the other way; inactive = flat fitted curve, though single readings scatter.

Experiments:
Assay in all cases: Primary qHTS to identify gynecologic anti-cancer compounds using libraries of approved drugs and bioactive compounds (AID 1345084); also: nearly all actives have a fitted effect of over 55% in size
Hek293T = details: Gynecologic cancer cell panel viability, ATPlite luminescence, 48 h, control line for the selectivity index; series mostly up to 57.5 µM
Summary of the method: (§1)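 ATP-based viability (ATPlite), 1,000 cells/well, 16 h pre-incubation, 48 h compound at 37 C, 5% CO2, 15 min RT before read.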

JEG-3 = details: Gynecologic cancer cell panel viability, ATPlite luminescence, 48 h; series mostly up to 57.5 µM
Summary of the method: as §1

OV90 = details: Gynecologic cancer cell panel viability, ATPlite luminescence, 48 h; series mostly up to 57.5 µM
Summary of the method: as §1

PA-1 = details: Gynecologic cancer cell panel viability, ATPlite luminescence, 48 h; series mostly up to 57.5 µM
Summary of the method: as §1

SKOV3 = details: Gynecologic cancer cell panel viability, ATPlite luminescence, 48 h; series mostly up to 57.5 µM
Summary of the method: as §1

Tov-21-G = details: Gynecologic cancer cell panel viability, ATPlite luminescence, 48 h; series mostly up to 57.5 µM
Summary of the method: as §1

Tov112D = details: Gynecologic cancer cell panel viability, ATPlite luminescence, 48 h; series mostly up to 57.5 µM
Summary of the method: as §1
% is scaled to controls: 0 for no effect and ±100 for the full control effect.

CN(C(=O)Cc1ccccc1)C(CN1CCCC1)c1ccccc1 (stereo unspecified)
inactive: Potency (Hek293T) | Potency (JEG-3) | Potency (OV90) | Potency (PA-1) | Potency (SKOV3) | Potency (Tov-21-G) | Potency (Tov112D)

COCC1OC(=O)c2coc3c2C1(C)C1=C(C3=O)C2CCC(=O)C2(C)CC1O (stereo unspecified)
inactive: Potency (Hek293T) | Potency (JEG-3) | Potency (OV90) | Potency (PA-1) | Potency (SKOV3) | Potency (Tov-21-G) | Potency (Tov112D)

C/C=C(\C)C(=O)OC1CC2C(CC=C3CC(OC4CC(OC)C(OC5CC(OC)C(OC6OC(C)C(OC7OC(CO)C(O)C(O)C7O)C(OC)C6O)C(C)O5)C(C)O4)CCC32C)C2(O)CCC(C(C)=O)C12C (stereo unspecified)
inactive: activity change, negative = cytotoxicity (Hek293T) 2.23% [at 11.6 µM] | activity change, negative = cytotoxicity (JEG-3) 1.45% [at 11.6 µM] | activity change, negative = cytotoxicity (OV90) 8.31% [at 11.6 µM] | activity change, negative = cytotoxicity (PA-1) -3.75% [at 11.6 µM] | activity change, negative = cytotoxicity (SKOV3) 18.2% [at 11.6 µM] | activity change, negative = cytotoxicity (Tov-21-G) 3.39% [at 11.6 µM] | activity change, negative = cytotoxicity (Tov112D) 3.97% [at 11.6 µM]

C/C=C(\C)C(=O)OC1C(C)OC(OC2C(C)OC(OC3CCC4(C)C(=CCC5C4CCC4(C)C(C(C)OC6OC(COC7OC(CO)C(O)C(O)C7O)C(O)C(O)C6O)CCC54O)C3)CC2OC)C(O)C1OC (stereo unspecified)
inactive: activity change, negative = cytotoxicity (Hek293T) 8.11% [at 11.6 µM] | activity change, negative = cytotoxicity (JEG-3) -0.0196% [at 11.6 µM] | activity change, negative = cytotoxicity (OV90) -0.455% [at 11.6 µM] | activity change, negative = cytotoxicity (PA-1) 9.3% [at 11.6 µM] | activity change, negative = cytotoxicity (SKOV3) -10% [at 11.6 µM] | activity change, negative = cytotoxicity (Tov-21-G) 3.11% [at 11.6 µM] | activity change, negative = cytotoxicity (Tov112D) -0.387% [at 11.6 µM]

N#C[C@@H](O[C@@H]1O[C@H](CO[C@@H]2O[C@H](CO)[C@@H](O)[C@H](O)[C@H]2O)[C@@H](O)[C@H](O)[C@H]1O)c1ccccc1
inactive: Potency (Hek293T) | Potency (JEG-3) | Potency (OV90) | Potency (PA-1) | Potency (SKOV3) | Potency (Tov-21-G) | Potency (Tov112D)

C=C[C@H]1[C@H](O[C@@H]2O[C@H](CO)[C@@H](O)[C@H](O)[C@H]2O)OC=C2C(=O)OCC[C@H]21
inactive: Potency (Hek293T) | Potency (JEG-3) | Potency (OV90) | Potency (PA-1) | Potency (SKOV3) | Potency (Tov-21-G) | Potency (Tov112D)

CN1CCCC1CCOC(c1cc2nccc(C(=O)O)c2[nH]1)c1ccccc1Cl (stereo unspecified)
inactive: Potency (Hek293T) | Potency (JEG-3) | Potency (OV90) | Potency (PA-1) | Potency (SKOV3) | Potency (Tov-21-G) | Potency (Tov112D)

CCCCCOc1cc2c(cc1-c1cc(/C=C/C(=O)O)ccc1O)C(C)(C)CCC2(C)C
inactive: Potency (Hek293T) | Potency (JEG-3) | Potency (OV90) | Potency (PA-1) | Potency (SKOV3) | Potency (Tov-21-G) | Potency (Tov112D)

CCN1C[C@]2(OC(=O)c3ccccc3NC(C)=O)CC[C@H](OC)[C@@]34[C@@H]2C[C@@H]([C@@H]13)[C@@]1(O)C[C@H](OC)[C@H]2C[C@@H]4[C@]1(O)[C@H]2OC
inactive: Potency (Hek293T) | Potency (JEG-3) | Potency (OV90) | Potency (PA-1) | Potency (SKOV3) | Potency (Tov-21-G) | Potency (Tov112D)

CCN1C[C@]2(COC(=O)c3ccccc3N3C(=O)C[C@H](C)C3=O)CC[C@H](OC)[C@@]34[C@@H]5C[C@H]6[C@H](OC)[C@@H]5[C@](O)(C[C@@H]6OC)[C@](O)([C@@H](OC)[C@H]23)[C@@H]14
inactive: Potency (Hek293T) | Potency (JEG-3) | Potency (OV90) | Potency (PA-1) | Potency (SKOV3) | Potency (Tov-21-G) | Potency (Tov112D)

CN1[C@H]2C[C@H](OC(=O)[C@H](CO)c3ccccc3)C[C@@H]1[C@@H](O)C2
inactive: Potency (Hek293T) | Potency (JEG-3) | Potency (OV90) | Potency (PA-1) | Potency (SKOV3) | Potency (Tov-21-G) | Potency (Tov112D)

COC1=CC(=O)O[C@@H](CCc2ccccc2)C1
inactive: Potency (Hek293T) | Potency (JEG-3) | Potency (OV90) | Potency (PA-1) | Potency (SKOV3) | Potency (Tov-21-G) | Potency (Tov112D)

C=C(CO)C(=O)O[C@H]1C/C(C)=C/CC/C(CO)=C/[C@H]2OC(=O)C(=C)[C@H]12
inactive: Potency (Hek293T) | Potency (JEG-3) | Potency (OV90) | Potency (PA-1) | Potency (SKOV3) | Potency (Tov-21-G) | Potency (Tov112D)

C=C1[C@@H]2CC[C@@]3(C)[C@H](c4ccoc4)OC(=O)C[C@]13O[C@H]1CC(=O)C(C)(C)[C@H](C(OC(C)=O)C(=O)OC)[C@]12C (stereo partly specified)
inactive: Potency (Hek293T) | Potency (JEG-3) | Potency (OV90) | Potency (PA-1) | Potency (SKOV3) | Potency (Tov-21-G) | Potency (Tov112D)

COc1cc(CCNCc2ccccc2O)c(OC)cc1C#N
inactive: Potency (Hek293T) | Potency (JEG-3) | Potency (OV90) | Potency (PA-1) | Potency (SKOV3) | Potency (Tov-21-G) | Potency (Tov112D)

N#CC(OC1OC(COC2OC(CO)C(O)C(O)C2O)C(O)C(O)C1O)c1ccccc1 (stereo unspecified)
inactive: Potency (Hek293T) | Potency (JEG-3) | Potency (OV90) | Potency (PA-1) | Potency (SKOV3) | Potency (Tov-21-G) | Potency (Tov112D)

C/C=C(\C)C(=O)OC1CC2C(C)(C)OC(=O)CC(OC(C)=O)C2(C)C2CC(OC(=O)C(C)C)C3(C)C(c4ccoc4)CC4OC43C12C (stereo unspecified)
inactive: Potency (Hek293T) | Potency (JEG-3) | Potency (OV90) | Potency (PA-1) | Potency (SKOV3) | Potency (Tov-21-G) | Potency (Tov112D)

C[C@]12CC[C@@H](O)C[C@H]1CC[C@@H]1[C@@H]2CC[C@]2(C)C(=O)CC[C@@H]12
inactive: Potency (Hek293T) | Potency (JEG-3) | Potency (OV90) | Potency (PA-1) | Potency (SKOV3) | Potency (Tov-21-G) | Potency (Tov112D)
